# Data as given in PubChem BioAssay (NCATS).
# Inconclusive results are not listed. Calls of active or inactive are those of the source. Calls come from the whole dose curve.
# Experiment: Cell Viability - HepG2 (AID 433);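 note: potency for ATP loss meaning cytotoxicity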
# Conditions: qHTS
# From the text: NIH Chemical Genomics Center [NCGC]
# NIH Molecular Libraries Screening Centers Network [MLSCN]
# National Institutes of Environmental Health Sciences [NIEHS]
# National Toxicology Program [NTP]
# We have developed a 1536-well cell-based assay for quantitative high throughput screening (qHTS) against a number of cell lines to determine in vitro cytotoxicity of small molecules. This particular assay uses the HepG2 cell line which is derived from hepatocellular carcinoma.
# NCGC Assay Protocol Summary:
# The CellTiter-Glo luminescent cell viability assay (Promega) is a homogeneous method to measure the number of viable cells in culture. The end point readout of this assay is based on quantitation of intracellular ATP, an indicator of metabolic activity, using the luciferase reaction. Luciferase catalyzes the oxidation of beetle Luciferin to oxyluciferin and light in the presence of ATP. The luminescent signal is proportional to amount of ATP present.
# Using the CellTiter-Glo luminescent cell viability assay, the amount of cellular ATP was measured in the HepG2 cell line with complete culture medium following compound treatment for 40 hours. The assay was performed in opaque white Kalypsys 1536-well plates. In the screen, tamoxifen and doxorubicin were used as positive controls. Library compounds were measured for their ability to cause acute toxicity in the cell line, as reflected by a decrease in intracellular ATP levels, in a concentration-dependent manner. Data were normalized to the controls for basal activity (DMSO only) and 100% inhibition (100 uM tamoxifen). AC50 values were determined from concentration-response data modeled with the standard Hill equation.
# qHTS protocol fo CellTiter Glo HepG2 cellular assay
# [Step] [Parameter] [Value] [Description]
# 1. Reagent; 5 uL; 1500 HepG2 cells/well
# 2. Time; 5 hr; 37 °C incubation
# 4. Controls; 23 nL; Tamoxifen 0.34 uM to 100 uM & Doxorubicin 0.02 nM to 100 uM
# 5. Time; 40 hr; 37 °C incubation
# 6. Reagent; 5 uL; CellTiter Glo reagent
# 7. Time; 20 min; Room Temperature
# 8. Detection; Luminescence; Viewlux plate reader
# Keywords: cell viability, cytotoxicity, HepG2 cell line, luminescence, NTPHTS, NTPHTS_NCGC, NIEHS, EPA, DSSTox, MLSMR, MLSCN, NIH Roadmap, qHTS, NCGC
# Potency is the fitted concentration of half-maximal effect.
row,SMILES,Potency
1,CC(C)(C)OC=O,> 92 µM (inactive)
2,CCOCCOCC,> 92 µM (inactive)
3,CC(C)Nc1ccccc1,> 92 µM (inactive)
4,COc1ccc(OC)cc1,> 92 µM (inactive)
5,O=C1C=CCCC1,> 92 µM (inactive)
6,CNc1ccccc1,> 92 µM (inactive)
7,Cc1ccc(Br)cc1,> 92 µM (inactive)
8,N#CC1(O)CCCCC1,> 92 µM (inactive)
9,CC(O)COC(C)(C)C (stereo not given),> 92 µM (inactive)
10,CCCCC(CC)COCC1CO1 (stereo not given),> 92 µM (inactive)
11,CCOCCO,> 92 µM (inactive)
12,Cc1ccc(C)o1,> 92 µM (inactive)
13,CCCCC(CC)CNCC(CC)CCCC (stereo not given),> 92 µM (inactive)
14,ON=C1CCCCC1,> 92 µM (inactive)
15,CC(C)CO,> 92 µM (inactive)
16,COC(=O)CCCC(=O)OC,> 92 µM (inactive)
17,Cc1ccccc1C(N)=O,> 92 µM (inactive)
18,OC1CCCC1,> 92 µM (inactive)
19,Cc1ccco1,> 92 µM (inactive)
20,CCCCC(CC)C(=O)O (stereo not given),> 92 µM (inactive)

row,SMILES,Potency
1,Nc1nc(CC(=O)O)cs1,> 92 µM (inactive)
2,c1ccc(Oc2ccccc2)cc1,> 92 µM (inactive)
3,O=Cc1cccc(Br)c1,> 92 µM (inactive)
4,Cc1ccc(C(C)(C)C)cc1,> 92 µM (inactive)
5,BrC(Br)C(Br)Br,> 92 µM (inactive)
6,Nc1cccc(S(=O)(=O)O)c1,> 92 µM (inactive)
7,C=CCCCCCCC=C,> 92 µM (inactive)
8,NC=O,> 92 µM (inactive)
9,CCC(C)(C)C,> 92 µM (inactive)
10,COc1ccc(N=[N+]([O-])c2ccc(OC)cc2)cc1,> 92 µM (inactive)
11,Nc1cccc(C(F)(F)F)c1,> 92 µM (inactive)
12,C[C@@H]1O[C@@H](O[C@@H]2[C@@H](O)[C@H](OCCc3ccc(O)c(O)c3)O[C@H](CO[C@@H]3O[C@H](CO)[C@@H](O)[C@H](O)[C@H]3O)[C@H]2OC(=O)/C=C/c2ccc(O)c(O)c2)[C@H](O)[C@H](O)[C@H]1O,> 92 µM (inactive)
13,CC(=O)c1cccc([N+](=O)[O-])c1,> 92 µM (inactive)
14,Cc1ccc(S(=O)(=O)NC2CCCCC2)cc1,> 92 µM (inactive)
15,BrC/C=C/CBr,> 92 µM (inactive)
16,CC(C)N=C=NC(C)C,> 92 µM (inactive)
17,CC=C(Cl)Cl,> 92 µM (inactive)
18,Nc1nc2ccccc2[nH]1,> 92 µM (inactive)
19,COc1ccccc1[N+](=O)[O-],> 92 µM (inactive)
20,CCC1CO1 (stereo not given),> 92 µM (inactive)
